# LmPK inhibitor – LmPK (Leishmania mexicana) enzyme inhibition. Potency, µM (series often up to 57.5 µM), for inactives: at the highest dose activity change, negative = inhibition, hits mostly inhibitors. 0.37% of 290,000 active. AID 1721. Q27686. purified LmPK, Kinase-Glo ATP luminescence, 1 h
# Target sequence (Q27686 whole entry, looked up): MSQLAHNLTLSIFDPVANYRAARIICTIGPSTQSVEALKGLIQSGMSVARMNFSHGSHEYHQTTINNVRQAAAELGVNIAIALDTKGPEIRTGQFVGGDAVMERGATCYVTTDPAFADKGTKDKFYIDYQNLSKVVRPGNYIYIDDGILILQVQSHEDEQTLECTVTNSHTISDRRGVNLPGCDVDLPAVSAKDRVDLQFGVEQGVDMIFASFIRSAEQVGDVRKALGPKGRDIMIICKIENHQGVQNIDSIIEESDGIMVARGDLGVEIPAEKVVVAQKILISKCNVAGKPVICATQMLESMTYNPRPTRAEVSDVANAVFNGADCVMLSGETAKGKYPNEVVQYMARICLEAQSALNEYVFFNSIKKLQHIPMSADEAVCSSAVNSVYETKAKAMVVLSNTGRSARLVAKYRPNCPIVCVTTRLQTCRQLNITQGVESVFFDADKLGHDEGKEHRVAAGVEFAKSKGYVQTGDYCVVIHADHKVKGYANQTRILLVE
#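 Screened at intermediate enzyme activity to detect both inhibitors and activators: LmPK at 0.1 nM, with a 0.5 nM enzyme column as activation reference. PEP 0.5 mM, ADP 0.1 mM; ATP detected by luminescence after 1 h.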
# Sm TGR inh – blocks Schistosoma mansoni thioredoxin glutathione reductase | Q962Y6 | purified TGR, DTNB reduction, TNB absorbance 405 nm | 3% of 360,000 active | Potency, µM (series often up to 114 µM), for inactives: at the highest dose activity change, negative = inhibition, actives largely listed as inhibitors | AID 485364; also: nearly all actives have a fitted effect of over 60% in size
#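 Kinetic colorimetric format: TGR-catalysed, NADPH-driven DTNB reduction monitored via TNB absorbance. Enzyme dispensed at 20 nM; compound exposure 15 min at room temperature before reaction start.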
# AMA1 RON2 block – AMA1-RON2 (P. falciparum) interaction inhibition | AlphaScreen AMA1-biotinylated RON2 peptide binding | Potency, µM (doses to about 58.2 µM), for the others: at the top dose activity change, negative = inhibition, actives largely listed as inhibitors | 0.2% of 360,000 active | AID 720542;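 also: 0% = vehicle wells and -100% = peptide control; nearly all actives have a fitted effect of over 45% in size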
#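 AMA1 (3D7) with his tag at 25 nM final met compounds first, then biotinylated RON2 peptide at 25 nM; detection used donor plus acceptor beads, 10 µg/mL apiece, read by AlphaScreen after 30 min at room temperature.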
# TbPYK inhibitor – inhibitors of Trypanosoma brucei pyruvate kinase; Q57TT1; TbPYK enzyme, Kinase-Glo Plus ATP luminescence, 45 min; Potency, µM (highest dose often 76.8 µM), for inactives: at the highest dose activity, negative = inhibition, actives largely listed as inhibitors; 0.12% of 410,000 active; AID 624173; also: nearly all actives have a fitted effect of over 50% in size
#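 In this concentration-response screen, enzyme-free wells defined baseline while DMSO plates tracked drift. Each reaction combined TbPYK, substrate, compound and 130 uM ADP for 45 min at room temperature. Kinase-Glo Plus luminescence gave the signal.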
# RE007 growth inh – less growth of the S. pombe RE007 Vpr strain; 0.21% of 360,000 active; S. pombe RE007 Vpr strain, BacTiter-Glo ATP luminescence, 24 h; Potency, µM (titrated, usually from 92.2 µM), for inactives: top-dose activity change, negative = less growth, actives largely listed as inhibitors; active = well fitted falling curve with a large enough effect; inconclusive = small, poorly fitted or top-dose-only effect; inactive = no such curve, though single readings can be large or run the other way; also: nearly all actives have a fitted effect of over 50% in size
#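 Fission yeast RE007 carrying one integrated HIV-1 vpr copy, seeded at OD 0.01 in PMG+AL medium with 23 nL pinned compound. Grown 24 h at 30 degrees; viability read by BacTiter-Glo luminescence after 5 min.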
# Active calls of the source: *; ? = inconclusive; · = not tested or not shown; [ ] = remark or other dose. Only some compounds are listed: those with a hit (about 3.2% of all), similar ones and a draw of the others. Unless noted, calls follow the shape of the dose curve; as a rule, active = well fitted curve in the direction sought with a large enough effect; inconclusive = small, poorly fitted or top-dose-only effect, or another doubt; inactive = no such curve, though single readings can be large; an effect the other way counts as inactive or inconclusive. Unless noted, % is scaled to controls: 0 for no effect and ±100 for the full control effect; potency is read from the fitted curve at half-maximal effect.
SMILES,LmPK inhibitor,Sm TGR inh,AMA1 RON2 block,TbPYK inhibitor,RE007 growth inh
COC(=O)C1=C(C)OC(N)=C(C#N)C1c1ccccc1F (stereo not drawn),-1.3%,2.2%,0.3%,2.6%,12.7%
CN(C)c1ccc(CNC(=O)C2Cc3c(-c4ccccc4Oc4ccccc4)ccnc3O2)cc1 (stereo not drawn),·,·,10µM*,-2.3%,18.1%
Cc1ccc(C2C(=O)N(C3CCCCCC3)CC(=O)N2CCC2=CCCCC2)cc1 (stereo not drawn),·,42.8%,·,4.3%,·
O=C(CCC1N=C2c3ccccc3N=C(SCC(=O)Nc3ccccc3F)N2C1=O)NCc1ccco1 (stereo not drawn),·,-0.6%,·,1.6%,·
CCOC(=O)c1c(-c2ccc(C)o2)csc1NC(=O)CN1CCC(C(N)=O)CC1,4.8%,14.1µM*,-15.8%,-2.0%,1.7%
CCOC(=O)CCCNC(=O)N1CCc2nc(-c3ccc(OC)cc3C)c3c(c2C1)CO[C@@H](c1ccccc1)C3,-3.1%[11.5 µM],·,·,·,·
N=c1c(S(=O)(=O)c2ccccc2)cc2c(=O)n3ccccc3nc2n1CCCN1CCOCC1,1.4%,15.8µM*,-12.2%,-5.9%,0.4%
CCOC(=O)c1c(-c2ccco2)csc1NC(=O)COC(=O)c1cnccn1,·,7.94µM*,-16.2%,-3.4%,7.1%
Cc1ccc(NC(=O)Cn2c(=O)n(CCC(=O)N3CCc4ccccc4C3)c(=O)c3ccccc32)cc1,·,14.8%,·,6.4%,·
Cc1ccc(-n2c(CCC(=O)O)ccc2-c2cccs2)cc1Cl,·,7.94µM*,·,-22.6%,·
CC1=CC(=O)C(C(C)C)=CC1=NC(=O)c1ccc(C)cc1,1.0%,3.16µM*,-3.4%,?,-8.4%
COc1ccccc1Nc1nn2c(=O)c3ccc(C(=O)NCCc4ccccc4)cc3nc2s1,·,1.3%,·,6.2%,·
Cc1cccc(-n2ncc3c(N4CCOCC4)ncnc32)c1,25.1µM*,-19.9%,14.2%,-14.1%,-18.8%
Cc1cccc[n+]1C1C(c2ccccc2)C(C#N)=C(C(=C=[N-])C#N)NC1(O)C1CC1 (stereo not drawn),-1.2%,5.62µM*,-2.2%,-7.4%,-23.7%
Cc1ccc(CCNC(=O)c2cn(C)c3ccc(S(=O)(=O)N(C)C4CCCCC4)cc3c2=O)cc1,·,2.7%,·,-10.4%,·
Cc1ccc2[nH]c3c(=O)n(CC(=O)N4CCN(c5ccccc5F)CC4)ncc3c2c1,·,2.8%,·,-1.9%,·
O=C(O)c1ccc(COc2c(F)c(F)c(F)c(F)c2F)o1,11.7%,44.7µM*,-2.0%,-0.6%,-12.5%
CCCCOc1ccc2c(c1)/C(=C(\C(Cl)=C(Cl)Cl)[N+](=O)[O-])N2,1.1%,-17.2%,-2.7%,0.3%,4.5%
CCOC(=O)N/N=C(C)/C=C/c1ccco1,-4.6%,31.6µM*,-17.1%,-14.2%,-26.9%
COc1ccc(/C=N/N=C2/NC(=O)C(CC(=O)O)S2)cc1OCc1ccccc1Cl (stereo not drawn),?,2.9%,-2.9%[2.32 µM],?,26.9%
O=C(NC1=NCCS1)C12CC3CC(C1)CC(C(=O)NC1=NCCS1)(C3)C2,-2.3%,6.0%,-3.1%,-14.1%,-16.6%
Cc1ccc(CN2CCNC(=O)C2CC(=O)O)cc1 (stereo not drawn),1.1%,35.5µM*,0.5%,-5.6%,16.3%
CCOc1ccc(NC(=O)c2c(NCc3ccc(C)o3)sc3c2CCCCC3)cc1,·,8.91µM*,·,-29.2%,·
O=c1c2oc3ccccc3c2n(Cc2ccccc2Cl)c(=O)n1Cc1ccco1,·,-27.2%,·,6.0%,·
CCOc1ccc(CCNC(=O)COC(=O)/C=C/c2ccc(C)o2)cc1OCC,-1.1%,50.1µM*,-3.5%,-11.4%,-0.5%
COc1ccc(N(CC(=O)NCc2ccccc2Cl)S(=O)(=O)c2c(C)nn(C)c2C)cc1,·,0.2%,·,0.6%,·
O=C(Nc1cccc2c(=O)cc(-c3nn[nH]n3)oc12)c1ccc(OCCCCc2ccccc2)cc1,·,·,·,0.0%,·
CCc1ccccc1NC(=O)Cn1cc2c(n1)CCC(C)C2 (stereo not drawn),·,-9.9%,·,2.3%,·
